Only some compounds are listed: those with a hit (about 7.5% of all), similar ones and a draw of the others.
SMN2 splice enh = enhancers of SMN2 splice variant expression | actives 2.8% (n = 210,000) | HEK293 SMN2-luciferase splicing reporter, luminescence, 30-36 h | Potency, µM (doses to about 46.1 µM), for inactives: at the top dose activity change, positive = activation, hits mostly activators; also: % of control where 0% means no effect; nearly all actives have a fitted effect of over 55% in size
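HEK293 cells carry an SMN2 minigene-luciferase reporter in which exon 7 inclusion puts luciferase in frame. Cells were seeded at 2000 cells/well, attached for 10-12 hours, then exposed to compounds for 30-36 hours at 37C before ONE-Glo luminescence.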
Rab9 promoter act = activates the Rab9 promoter; Potency, µM (top dose mostly 9.22 µM), for inactives: at the highest dose activation, negative = inhibition, usual class: activators; Huh7 Rab9 promoter-luciferase reporter, luminescence, 24 h; actives 2.8% (n = 320,000); also: % of control where 0% means no effect; nearly all actives have a fitted effect of over 60% in size
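Luminescence from Amplite-detected luciferase (10 minutes, ambient) reports Rab9 promoter activation. Before that, stable Rab9-luciferase Huh7 cells (1500/well, reduced-serum OP-MEM I plus 10% FBS) were exposed to compound for 24 hours at 37C.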
ELG1 genotoxic = genotoxicity induction in ELG1-luciferase HEK293T cells. HEK293T ELG1-luciferase reporter, luminescence, 16 h. Potency, µM (highest dose often 46 µM), for the others: at the top dose activity change, positive = activation, actives largely listed as activators. actives 1.3% (n = 330,000); also: % of control where 0% means no effect; nearly all actives have a fitted effect of over 60% in size
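Genotoxicity was scored as increased ELG1-luciferase reporter signal, measured by ONE-Glo luminescence (30 min, room temperature). Compound or vehicle exposure of the HEK293T reporter cells lasted 16 hr at 37°C.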
FLuc counter = counter-screen for miR-21 project: firefly luciferase inhibitors or activators. purified FLuc, Km substrates, luminescence inhibition. Potency, µM (titrated, usually from 57.5 µM), without a hit: top-dose activity change, negative = inhibition, usual class: inhibitors. actives 6.9% (n = 360,000). AID 588342;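 also: plate controls were vehicle for no effect and reference inhibitor for full effect; nearly all actives have a fitted effect of over 55% in size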
Target sequence (P08659 whole entry, looked up): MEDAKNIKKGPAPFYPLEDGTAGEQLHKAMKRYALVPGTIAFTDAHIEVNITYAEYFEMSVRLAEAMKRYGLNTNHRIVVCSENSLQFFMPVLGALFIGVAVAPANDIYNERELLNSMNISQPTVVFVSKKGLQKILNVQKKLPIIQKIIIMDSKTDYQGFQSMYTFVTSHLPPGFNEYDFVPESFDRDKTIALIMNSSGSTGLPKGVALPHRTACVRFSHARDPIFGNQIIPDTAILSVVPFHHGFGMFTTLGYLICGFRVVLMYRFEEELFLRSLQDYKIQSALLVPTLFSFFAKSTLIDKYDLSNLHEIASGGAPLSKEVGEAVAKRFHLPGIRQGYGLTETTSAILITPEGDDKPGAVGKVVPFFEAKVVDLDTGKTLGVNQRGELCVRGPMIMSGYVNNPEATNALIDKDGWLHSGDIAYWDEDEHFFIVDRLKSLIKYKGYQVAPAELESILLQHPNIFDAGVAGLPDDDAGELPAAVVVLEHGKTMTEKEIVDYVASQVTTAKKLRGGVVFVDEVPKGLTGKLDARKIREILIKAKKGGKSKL
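Purified P. pyralis luciferase (10nM final) with 10uM D-luciferin and 10uM ATP (Km levels) in 50mM Tris acetate pH 7.5, 10mM Mg acetate, 0.01% Tween-20, 0.05% BSA; qHTS 6-point titration, ~60 µM downward; luminescence read.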
NPC1 promoter act = activates the NPC1 promoter | Huh7 NPC1 promoter luciferase reporter, 24 h | Potency, µM (titrated, usually from 9.22 µM), for the others: at the top dose activation, usual class: activators | actives 2.4% (n = 320,000); also: % of control where 0% means no effect; nearly all actives have a fitted effect of over 60% in size
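Huh7 cells stably carrying NPC1 promoter–luciferase, plated in Opti-MEM with 10% FBS for 2 h, were exposed to compound in DMSO for 24 h at 37 °C; luciferase reagent was added for 10 min and luminescence read.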
* marks the source's active call; other numbers are inactive results; ? = inconclusive; / = no result shown. Calls follow the shape of the dose curve; as a rule, active = well fitted curve in the direction sought with a large enough effect; inconclusive = small, poorly fitted or top-dose-only effect, or another doubt; inactive = no such curve, though single readings can be large; an effect the other way counts as inactive or inconclusive. Potency is read from the fitted curve at half-maximal effect.

SMILES	SMN2 splice enh	Rab9 promoter act	ELG1 genotoxic	FLuc counter	NPC1 promoter act
O=C(c1cc(-c2ccc(O)cc2)on1)N1CCN(c2ccccc2)CC1	-17.7%	6.7%	-14.2%	?	-1.0%
CS(=O)(=O)c1ccc(-c2cccc(NC(=O)COc3ccccc3)c2)nn1	/	0.3%	7.6%	-16.8%	1.4%
Cc1ccnc(NC(=O)c2ccccc2NC(=O)c2ccc(Cl)cc2Cl)c1	/	-13.6%	?	12µM*	-22.7%
O=C(CN1C(=O)CCC1=O)c1ccc(-c2ccccc2)cc1	3.98µM*	?	16.7%	?	24.5%
Cc1c(C=O)c2ccccn2c1C(=O)c1ccccc1	-40.0%	-3.5%	-10.0%	5.7%	-3.3%
O=C(Nc1cccc(NC(=O)c2ccccc2Cl)c1)c1ccc([N+](=O)[O-])o1	/	3.7%	-20.4%	21.3µM*	-15.6%
Cc1cccc(/C=N\N=C\c2cccc(C)c2)c1	/	24.6%	16.2%	8.49µM*	?
COC(=O)Cc1[nH]c(Cl)nc1C(N)=O	/	-2.4%	0.1%	1.1%	0.0%
C=CCn1c(SCC(=O)c2cc(C)n(Cc3cccs3)c2C)nnc1-c1ccncc1	-14.2%	-0.6%	-5.8%	19µM*	1.5%
Cc1cccc(-n2c(=S)[nH]c3sc4c(c3c2=O)CCc2ccccc2-4)c1	-8.4%	3.6%	-11.5%	7.57µM*	-0.3%
COc1ccc(C(=O)Nc2ccc3nc4n(c(=O)c3c2)CCCCC4)cc1OC	11.2%	/	/	-1.4%	/
CCSc1nnc(NC(=O)c2ccc3c(c2)OCO3)s1	10µM*	1.58µM*	2.06µM*	6.75µM*	2.51µM*
On1c(-c2ccc(Cl)cc2)nc2ccccc21	-26.9%	?	9.6%	19µM*	?
COc1ccc(-c2csc(-n3ncc(-c4ccccn4)c3N)n2)cc1	-52.0%	4.3%	7.7%	-15.9%	-2.5%
O=C(O)Cc1sc(Nc2ccc(Cl)cc2)nc1-c1cccs1	14.1µM*	3.55µM*	?	13.5µM*	?
COc1ccc(OC)c(Nc2cc(C)nc3ccccc23)c1	-15.5%	-0.5%	-8.8%	5.3%	-1.0%
Cc1onc(-c2ccccc2)c1C(=O)OCCOc1cccc(Cl)c1	/	-8.8%	-7.8%	3.3%	-15.4%
CS(=O)(=O)Nc1cccc(-c2nc(NCc3cccnc3)c3ccccc3n2)c1	11.0%	/	/	/	/
Cc1ccc(-c2csc(NC(=O)CSC3=NCCS3)n2)cc1	19.0%	18.3%	?	13.5µM*	11.9%
COc1ccc2[nH]c(=O)c(CN(Cc3cccnc3)C(=O)Nc3ccccc3)cc2c1	-19.0%	-6.7%	-12.5%	-11.7%	-3.4%
O=C1C(C=NCCCN2CCOCC2)=C(O)c2ccccc21	-9.1%	3.6%	14.6%	?	-4.7%
Cc1ccccc1NC(=O)C(=O)NC(C)CCc1ccccc1 (configuration not stated)	11.8%	0.9%	3.5%	-8.2%	0.4%
O=C(CC(Nc1ccc(F)cc1)C(=O)OCC(=O)c1cccs1)c1ccccc1 (configuration not stated)	?	4.47µM*	?	?	?
Cc1ccccc1-c1nnc(SCC(=O)Nc2cccnc2Cl)o1	/	/	2.06µM*	/	/
COc1ccccc1C(=O)Oc1ccc(C(C)C)cc1	-7.4%	-0.9%	?	9.53µM*	-2.5%
SMILES	SMN2 splice enh	Rab9 promoter act	ELG1 genotoxic	FLuc counter	NPC1 promoter act
CC(=O)NCCc1nc2cc(NC(=O)c3ccc(Cl)cc3)ccc2n1C	/	1.12µM*	5.8µM*	8.49µM*	0.708µM*
COc1cc(/C=C(\CC(=O)O)c2nc3ccccc3s2)cc(OC)c1O	6.1%	1.4%	4.7%	?	1.3%
Clc1ccc(-c2cn3c(n2)SCC3)cc1	11.2µM*	1.41µM*	15.1%	19µM*	1.78µM*
CCOC(=O)Cc1ccc(NC(=O)n2ncc3c(C)cccc32)cc1	2.9%	/	/	5.36µM*	/
Cc1ccc(CNC(=O)Cn2ncn3cccc3c2=O)cc1	/	2.51µM*	?	13.5µM*	?
Cc1ccc(C(=O)OCC(=O)Nc2cccc(S(=O)(=O)NC3=NCCCCC3)c2)c(C)c1	-56.3%	0.5%	-8.7%	?	-1.4%
CN(C)N=Nc1ccc(-c2cn(Cc3ccccc3)cn2)cc1	/	?	?	19µM*	2.82µM*

Screening data deposited in PubChem by National Center for Advancing Translational Sciences (NCATS).
